IL-1B inflam inh: inflammasome signaling inhibition, IL-1 beta readout. THP-1 LPS/ATP IL-1B secretion, AlphaLISA, 16 h; hits give low values. activity change, % at 57.5 µM. actives 4.7% (n = 360,000); in the data active = activity change below about -50%; inconclusive = mostly about -30% to -49%; also: % is scaled to controls: 0 for no effect and ±100 for the full control effect
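THP-1 cells pretreated 1 hr with compounds (up to 57.5 uM final), then stimulated with LPS (250 ng/mL final) plus ATP (1.25 mM final); secreted IL-1B measured by AlphaLISA after 16 hr, decreased signal indicating inhibition.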
USP1-UAF1 inh: USP1/UAF1 (human) deubiquitinase inhibition | recombinant USP1/UAF1, Ub-Rhodamine cleavage fluorescence | actives 0.23% (n = 390,000) | Potency, µM (series often up to 57.1 µM), for inactives: at the highest dose activity change, negative = inhibition, actives largely listed as inhibitors | AID 743255 | O94782; also: potency is read from the fitted curve at half-maximal effect; % is scaled to controls: 0 for no effect and ±100 for the full control effect; nearly all actives have a fitted effect of over 60% in size
Target sequence (O94782 whole entry, looked up): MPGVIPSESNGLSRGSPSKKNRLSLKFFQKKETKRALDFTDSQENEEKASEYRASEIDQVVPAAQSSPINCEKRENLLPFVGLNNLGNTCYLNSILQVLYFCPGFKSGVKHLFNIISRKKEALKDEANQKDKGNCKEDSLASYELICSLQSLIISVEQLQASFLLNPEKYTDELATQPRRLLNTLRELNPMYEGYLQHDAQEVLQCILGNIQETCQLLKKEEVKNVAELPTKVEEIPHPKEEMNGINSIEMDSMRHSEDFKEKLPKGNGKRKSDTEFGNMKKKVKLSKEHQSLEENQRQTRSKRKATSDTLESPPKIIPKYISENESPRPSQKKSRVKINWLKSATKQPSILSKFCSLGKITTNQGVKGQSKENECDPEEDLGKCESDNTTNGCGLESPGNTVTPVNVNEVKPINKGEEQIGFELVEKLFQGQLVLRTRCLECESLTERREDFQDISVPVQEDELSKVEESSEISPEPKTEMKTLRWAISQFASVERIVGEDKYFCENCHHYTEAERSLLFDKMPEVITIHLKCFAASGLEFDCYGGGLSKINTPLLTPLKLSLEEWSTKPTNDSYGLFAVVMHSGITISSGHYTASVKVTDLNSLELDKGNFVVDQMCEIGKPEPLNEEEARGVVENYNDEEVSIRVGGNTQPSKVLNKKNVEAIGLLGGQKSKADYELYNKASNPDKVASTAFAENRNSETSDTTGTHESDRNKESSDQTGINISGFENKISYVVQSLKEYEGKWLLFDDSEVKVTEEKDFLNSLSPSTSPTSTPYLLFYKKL
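Step one: compound is pinned into 1nM USP1/UAF1 in HEPES pH 7.8 buffer with TCEP. Step two: 15 min room-temperature incubation. Step three: Ub-Rho (150nM final) starts cleavage, tracked by fluorescence over six one-minute reads.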
USP2a inh: blocks human ubiquitin-specific protease USP2a; O75604; USP2 core, Ub-CHOP2 coupled fluorogenic reporter, 485/531; actives 0.01% (n = 330,000); AID 463254; Potency, µM (top dose mostly 38.3 µM), for inactives: at the top dose activity change, negative = inhibition, usual class: inhibitors;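 also: potency is read from the fitted curve at half-maximal effect; plate controls were DMSO wells for no effect and full inhibition by NEM control for full effect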
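USP2 core (10nM final) preincubated 30min RT with compound in 20mM Tris-HCl pH 8.0, 2mM CaCl2, 2mM beta-mercaptoethanol, 0.05% CHAPS; 25nM Ub-CHOP2 plus 25nM reporter substrate added, fluorescence (Ex485/Em531) read after 60min.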
S2 tox: reduces viability in counter-screen for ATXN expression inhibitors; Potency, µM (series often up to 56.7 µM), hits mostly cytotoxic; actives 0.49% (n = 400,000); S2 cells (HEK-293 line with an ATXN2-luciferase reporter) viability, CellTiter-Fluor protease fluorescence, 24 h; also: potency is read from the fitted curve at half-maximal effect; nearly all actives have a fitted effect of over 40% in size
ATXN2 expr inh: ATXN2 expression inhibition; actives 0.72% (n = 360,000); AID 1745845; Potency, µM (series often up to 57 µM), for inactives: at the top dose activity change, negative = inhibition, hits mostly inhibitors; HEK-293 ATXN2-luciferase reporter, luminescence, 24 h; also: potency is read from the fitted curve at half-maximal effect; % is scaled to controls: 0 for no effect and ±100 for the full control effect; nearly all actives have a fitted effect of over 55% in size
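qHTS (up to 57 uM final) was run with 24 h compound exposure of reporter cells at 37 °C. Each well was multiplexed: SteadyGlo luminescence measured ATXN2-luciferase expression after a fluorogenic Gly-Phe-AFC viability readout (25 uM final).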
Starred values were filed as active, the others as inactive; i = inactive; ? = inconclusive; nt = not tested or not shown; [ ] = another dose, or the depositor's remark. In the library only some 4.8% were active in any assay of this set; here they are far more common. Unless noted, calls follow the shape of the dose curve; as a rule, active = well fitted curve in the direction sought with a large enough effect; inconclusive = small, poorly fitted or top-dose-only effect, or another doubt; inactive = no such curve, though single readings can be large; an effect the other way counts as inactive or inconclusive.

SMILES	IL-1B inflam inh	USP1-UAF1 inh	USP2a inh	S2 tox	ATXN2 expr inh
Cc1nn(CC(=O)NCc2ccco2)c(=O)c2cc3ccccc3n12	nt	-17%	nt	i	7%
COc1ccc(CNC(=O)C/C(C)=N/NC(=O)c2ccc(OC)cc2OC)cc1	-55*	-27%	-3%	i	-19%
Cc1ccc(C)c(NC(=O)CSc2nc(=O)n(CCN(C)C)c3c2CCC3)c1	nt	-21%	nt	nt	nt
Cc1cc2cc(CN(Cc3cccs3)C(=S)NCc3ccco3)c(=O)[nH]c2cc1C	-7	-10%	1%	i	-1%
CCC1(C2CCN(Cc3ccoc3)CC2)NC(=O)N(CC2COc3ccccc3O2)C1=O (centres undefined)	nt	nt	nt	i	nt
Cc1cccc(C)c1NC(=O)CN1CCCCCC1	nt	nt	nt	i	8%
Cc1ccc(Cc2c(-c3ccc(F)cc3)nc3cc(C)ccn23)cc1	-11	-24%	nt	28µM*	-26%
CCOc1ccc(CN2CCN(Cc3cc4c(cc3Cl)OCO4)CC2CCO)cc1 (centres undefined)	-60*	-3%	-1%	i	-34%
CC1Cc2ccccc2N1C(=O)c1ccc2snnc2c1 (centres undefined)	-87*	0%	4%	i	6%
O=C(NCCc1csc(-c2ccc(F)cc2)n1)c1cccc(F)c1	nt	-28%	nt	?	28µM*
CCN(c1ccccc1)S(=O)(=O)c1nnc(NC(=O)COc2cccc(C)c2)s1	nt	2%	nt	nt	nt
COC(=O)N/N=C/c1ccc(-c2cccc(Cl)c2)o1	-5	-15%	-1%	i	-3%
Clc1ccc(OCCCNCc2ccccc2)c2ccccc12	?	-21%	-1%	i	-21%
CC(Cl)C(=O)NC(=O)NC12CC3CC(CC(C3)C1)C2 (centres undefined)	0	-14%	2%	i	0%
CC(C)Cn1c(/C=C/c2ccccc2)nc2ccccc21	-66*	-21%	0%	i	86%
CCOC(=O)c1c(CSCc2ccccc2)oc2ccc(O)c(CN(C)C)c12	-82*	-20%	0%	?	?
Cc1oc(-c2ccccc2)cc1C(=O)Nc1cccc2ccccc12	-66*	-16%	-14%	i	-10%
CCOc1ccc(CN2CCN(Cc3[nH]c4ccccc4c3C)CC2CCO)cc1 (centres undefined)	-74*	-20%	1%	i	-22%
O=C(Nc1cccc(Cl)c1Cl)C1CCCO1 (centres undefined)	-18	-21%	2%	i	-13%[11.3 µM]
Cc1ccc(NC(=O)Cn2nnc(-c3nc(-c4ccc(Cl)cc4)no3)c2N)cc1C	nt	-23%	nt	nt	nt
CCc1nc2c(OCc3ccc(C(F)(F)F)cc3)cccn2c1N(C=O)Cc1ccc(OC)cc1	-72*	nt	nt	?	?
O=C(Oc1c(CN2CCOCC2)cc(Cl)c2cccnc12)c1ccccc1Cl	-91*	-26%	0%	?	?
Cc1cc(-c2ccccc2)nc(N/N=C/c2ccc(O)cc2O)n1	-89*	-26%	0%	?	?
CCC1CCCCN1C(=O)C(=O)c1cn(CC(=O)N(CC)CC)c2ccccc12 (centres undefined)	-2	-12%	-13%	i	-7%
Cc1ccc(/C=N/NC(=O)c2ccc(NC(=O)c3ccccc3Cl)cc2)o1	-71*	-19%	0%	i	0%
COc1ccc(Cn2c(SCC(=O)N3CCN(c4ccc(F)cc4)CC3)nc3ccccc32)cc1	nt	-30%	nt	i	-2%
CC(C)NC(=S)N=Nc1c(O)[nH]c2ccc(C(C)C)cc12	0	-24%	1%	3.5µM*	nt

High-throughput results deposited in PubChem by National Center for Advancing Translational Sciences (NCATS).
